Consider eight compounds from ChEMBL document CHEMBL3988442, “University of Dundee, Small-Polar-MMV Screening Library” (2021).

For some of these results: Entries with a potency or affinity are not part of this list.

Common to all, as to parameters: scale not given: direction of the effect not stated beside the values
The target in assay [1] is Protein translocase subunit SecA (Escherichia coli (strain K12)) (UniProt P10408). The assay can be described thus: Assay to Identify E. coli SecA ATPase Inhibitors. The format is functional. As to conditions: 30 µM.
Assay [2] deals with T1, Ubiquitin-activating enzyme e1, putative (Leishmania donovani (strain BPK282A1)) (UniProt E9BSI1).
T1 sequence (whole entry): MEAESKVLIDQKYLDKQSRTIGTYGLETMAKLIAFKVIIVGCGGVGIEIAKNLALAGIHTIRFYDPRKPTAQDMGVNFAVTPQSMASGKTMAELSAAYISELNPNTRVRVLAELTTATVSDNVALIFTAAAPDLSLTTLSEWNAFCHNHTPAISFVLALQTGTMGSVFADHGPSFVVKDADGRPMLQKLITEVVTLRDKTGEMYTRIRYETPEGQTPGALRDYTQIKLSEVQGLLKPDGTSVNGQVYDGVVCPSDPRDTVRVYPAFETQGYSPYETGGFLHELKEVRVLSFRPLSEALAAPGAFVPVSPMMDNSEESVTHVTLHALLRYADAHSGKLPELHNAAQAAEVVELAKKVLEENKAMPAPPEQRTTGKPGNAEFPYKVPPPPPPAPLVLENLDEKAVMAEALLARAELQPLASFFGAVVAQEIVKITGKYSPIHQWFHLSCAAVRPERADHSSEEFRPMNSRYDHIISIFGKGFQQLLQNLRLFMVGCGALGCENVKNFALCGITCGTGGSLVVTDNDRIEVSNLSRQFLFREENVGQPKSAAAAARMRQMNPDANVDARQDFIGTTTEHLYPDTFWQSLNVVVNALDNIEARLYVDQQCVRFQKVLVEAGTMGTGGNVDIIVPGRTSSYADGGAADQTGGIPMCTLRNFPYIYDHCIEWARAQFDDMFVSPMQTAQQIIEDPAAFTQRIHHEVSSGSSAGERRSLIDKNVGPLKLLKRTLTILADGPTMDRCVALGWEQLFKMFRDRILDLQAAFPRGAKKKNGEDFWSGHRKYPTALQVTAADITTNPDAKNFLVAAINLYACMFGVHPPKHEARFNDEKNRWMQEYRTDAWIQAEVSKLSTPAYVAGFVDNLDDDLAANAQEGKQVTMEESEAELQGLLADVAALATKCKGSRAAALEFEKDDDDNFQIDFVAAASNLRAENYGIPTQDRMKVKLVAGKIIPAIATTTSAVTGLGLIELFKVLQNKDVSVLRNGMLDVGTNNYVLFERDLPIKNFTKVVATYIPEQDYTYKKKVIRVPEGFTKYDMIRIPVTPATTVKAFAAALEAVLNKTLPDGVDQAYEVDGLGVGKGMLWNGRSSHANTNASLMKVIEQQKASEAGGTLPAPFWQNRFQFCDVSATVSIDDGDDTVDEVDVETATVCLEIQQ
The assay can be described thus: Leishmania donovani Ubiquitin Activating Enzyme (LdE1). Particulars: 30 µM. The format is functional.

The target in assay [3] is AMP-activated protein kinase, AMPK (Homo sapiens) (UniProt P54646+O43741+P54619+Q9UGJ0+Q9Y478+Q13131+Q9UGI9). The assay can be described thus: AMP-dependent Kinase enzyme assay. An in vitro enzyme assay that detects ADP turnover that is directly proportional to AMPK activity. This uses naive AMPK that is activated during the assay with MK-8722. It is filed as functional. As to conditions: 30 µM.

Assay [4] has as its target Sialic acid-binding Ig-like lectin 9 (Homo sapiens) (UniProt Q9Y336). The assay can be described thus: Hs-Siglec9 ALPHAscreen SOP 20170721. As to conditions: 10 µM. (In general: In Alpha technology, singlet oxygen from a donor bead excites a nearby acceptor bead.)
In assay [5] the test system is Trypanosoma cruzi. The assay can be described thus: Trypanosoma cruzi phosphomannomutase and mannose-1-phosphate guanylyltransferase assay. The format is functional. Particulars: 10 µM.
The target of assay [6] is T2, Arginase-2, mitochondrial (Homo sapiens) (UniProt P78540).
T2 sequence (whole entry): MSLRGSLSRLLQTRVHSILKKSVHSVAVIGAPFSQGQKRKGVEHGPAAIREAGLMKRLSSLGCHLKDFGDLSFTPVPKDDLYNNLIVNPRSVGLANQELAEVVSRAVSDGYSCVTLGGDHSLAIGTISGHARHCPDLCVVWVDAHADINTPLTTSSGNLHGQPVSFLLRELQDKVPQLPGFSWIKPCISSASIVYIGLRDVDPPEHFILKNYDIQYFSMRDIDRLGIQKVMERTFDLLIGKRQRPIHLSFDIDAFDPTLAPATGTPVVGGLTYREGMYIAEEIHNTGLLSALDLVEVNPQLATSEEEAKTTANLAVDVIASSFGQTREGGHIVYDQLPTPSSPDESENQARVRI
Briefly: in vitro enzyme assay to detect the production of urea directly proportional to the activity of Arginase II. Note: in the data most compounds retested in dose-response had high values. As to conditions: 33.3 µM. The format is functional.

In assay [7] the target is T3, Proteasome subunit beta (Trypanosoma cruzi) (UniProt O96673).
T3 sequence (whole entry): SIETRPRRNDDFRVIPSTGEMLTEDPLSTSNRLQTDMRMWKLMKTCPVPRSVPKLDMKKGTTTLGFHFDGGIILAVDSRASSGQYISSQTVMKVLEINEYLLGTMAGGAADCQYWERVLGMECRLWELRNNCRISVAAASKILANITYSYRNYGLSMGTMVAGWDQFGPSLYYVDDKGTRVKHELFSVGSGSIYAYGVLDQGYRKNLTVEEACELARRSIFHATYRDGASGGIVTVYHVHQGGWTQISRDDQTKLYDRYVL
The assay can be described thus: Trypanosoma cruzi proteasome chymotrypsin-like activity (TcProtChymo) assay. Note: in the data most compounds retested in dose-response had high values. The format is functional. Particulars: 9.37 µM.

For assay [8], the species on record is Homo sapiens. Briefly: To identify inhibition of the IFN signalling (Jak-Stat) pathway via expression of an eGFP reporter gene under the control of an IFN-stimulated response element (ISRE) containing MxA promoter. As to conditions: 30 µM. The format is functional. In general terms: In a reporter assay the amount or activity of a reporter protein is the signal.

Assay [9] addresses T4, Tyrosyl-tRNA synthetase, putative (Trypanosoma cruzi (strain CL Brener)) (UniProt Q4DSP6).
T4 sequence (whole entry): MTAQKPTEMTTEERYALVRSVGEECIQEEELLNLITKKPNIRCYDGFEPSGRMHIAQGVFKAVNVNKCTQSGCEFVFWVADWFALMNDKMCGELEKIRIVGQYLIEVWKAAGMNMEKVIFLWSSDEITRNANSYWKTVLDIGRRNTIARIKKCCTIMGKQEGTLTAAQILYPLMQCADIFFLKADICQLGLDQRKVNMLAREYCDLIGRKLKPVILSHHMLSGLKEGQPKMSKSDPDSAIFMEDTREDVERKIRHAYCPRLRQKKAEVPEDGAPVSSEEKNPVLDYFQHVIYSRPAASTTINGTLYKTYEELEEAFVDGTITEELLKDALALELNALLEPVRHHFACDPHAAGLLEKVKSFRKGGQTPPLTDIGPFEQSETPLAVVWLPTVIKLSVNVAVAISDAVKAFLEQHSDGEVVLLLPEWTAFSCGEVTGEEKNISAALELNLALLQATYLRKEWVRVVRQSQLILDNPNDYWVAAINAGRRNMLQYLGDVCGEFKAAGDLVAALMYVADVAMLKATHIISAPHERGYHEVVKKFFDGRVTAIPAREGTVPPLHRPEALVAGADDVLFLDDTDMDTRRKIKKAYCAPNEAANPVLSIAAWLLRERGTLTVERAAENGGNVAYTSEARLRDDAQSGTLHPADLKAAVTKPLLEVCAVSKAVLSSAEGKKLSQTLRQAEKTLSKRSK
Briefly: Trypanosoma cruzi tyrosyl tRNA synthetase (TcYRS) _High Tyrosine SOP. Note: in the data most compounds retested in dose-response had high values. It is filed as functional. Particulars: 30 µM.

The target of assay [10] is T4, Tyrosyl-tRNA synthetase, putative (Trypanosoma cruzi (strain CL Brener)). Briefly: Trypanosoma cruzi tyrosyl tRNA synthetase (TcYRS) SOP. The format is functional. Particulars: 30 µM.
In assay [11] the target is Chromo domain-containing protein 1 (Saccharomyces cerevisiae (strain ATCC 204508 / S288c) (Baker's yeast)) (UniProt P32657). Briefly: ScCHD-1 Enzyme Inhibition Assay. Note: in the data most compounds retested in dose-response had high values. It is filed as functional. As to conditions: 30 µM.
Sequence of Chromo domain-containing protein 1 (Saccharomyces cerevisiae (strain ATCC 204508 / S288c) (Baker's yeast)) (P32657 whole entry, the tested form may be a part): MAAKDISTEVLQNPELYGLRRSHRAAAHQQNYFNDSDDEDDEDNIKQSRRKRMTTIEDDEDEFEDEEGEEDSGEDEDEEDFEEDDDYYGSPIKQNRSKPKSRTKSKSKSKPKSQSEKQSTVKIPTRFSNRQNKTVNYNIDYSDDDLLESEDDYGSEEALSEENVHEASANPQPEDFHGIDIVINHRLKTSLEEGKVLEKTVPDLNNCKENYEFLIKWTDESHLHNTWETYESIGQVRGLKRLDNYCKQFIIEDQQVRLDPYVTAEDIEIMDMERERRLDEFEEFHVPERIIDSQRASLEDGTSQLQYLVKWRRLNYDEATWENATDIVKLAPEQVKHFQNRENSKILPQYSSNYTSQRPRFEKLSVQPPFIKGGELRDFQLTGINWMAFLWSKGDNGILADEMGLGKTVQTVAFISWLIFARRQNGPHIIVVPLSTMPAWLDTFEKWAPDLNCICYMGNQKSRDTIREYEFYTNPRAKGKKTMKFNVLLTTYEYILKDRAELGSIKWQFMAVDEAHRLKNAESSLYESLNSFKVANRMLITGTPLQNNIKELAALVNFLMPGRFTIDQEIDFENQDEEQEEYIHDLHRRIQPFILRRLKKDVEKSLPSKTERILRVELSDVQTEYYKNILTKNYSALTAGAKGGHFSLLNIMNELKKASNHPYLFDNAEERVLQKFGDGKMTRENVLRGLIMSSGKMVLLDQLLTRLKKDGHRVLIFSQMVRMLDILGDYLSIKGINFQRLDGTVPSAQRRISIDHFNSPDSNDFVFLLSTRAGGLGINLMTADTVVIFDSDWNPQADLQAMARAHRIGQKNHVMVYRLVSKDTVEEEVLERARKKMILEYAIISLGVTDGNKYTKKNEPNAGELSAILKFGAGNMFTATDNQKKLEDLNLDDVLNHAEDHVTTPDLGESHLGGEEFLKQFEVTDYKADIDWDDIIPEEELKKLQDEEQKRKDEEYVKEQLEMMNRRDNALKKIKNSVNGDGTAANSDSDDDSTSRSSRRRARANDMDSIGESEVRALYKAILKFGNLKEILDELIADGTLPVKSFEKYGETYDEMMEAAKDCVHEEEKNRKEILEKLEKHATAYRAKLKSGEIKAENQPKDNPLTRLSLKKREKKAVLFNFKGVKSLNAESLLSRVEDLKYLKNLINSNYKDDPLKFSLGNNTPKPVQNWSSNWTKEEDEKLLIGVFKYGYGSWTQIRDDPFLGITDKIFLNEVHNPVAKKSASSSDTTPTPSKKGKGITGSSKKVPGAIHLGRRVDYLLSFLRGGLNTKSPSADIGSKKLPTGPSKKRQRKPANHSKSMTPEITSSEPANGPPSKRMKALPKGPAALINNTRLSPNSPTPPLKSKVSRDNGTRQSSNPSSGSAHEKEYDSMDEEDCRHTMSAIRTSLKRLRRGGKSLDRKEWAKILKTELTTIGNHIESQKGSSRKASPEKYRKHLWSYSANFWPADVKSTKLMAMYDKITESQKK

Sequence of Protein translocase subunit SecA (Escherichia coli (strain K12)) (P10408 whole entry): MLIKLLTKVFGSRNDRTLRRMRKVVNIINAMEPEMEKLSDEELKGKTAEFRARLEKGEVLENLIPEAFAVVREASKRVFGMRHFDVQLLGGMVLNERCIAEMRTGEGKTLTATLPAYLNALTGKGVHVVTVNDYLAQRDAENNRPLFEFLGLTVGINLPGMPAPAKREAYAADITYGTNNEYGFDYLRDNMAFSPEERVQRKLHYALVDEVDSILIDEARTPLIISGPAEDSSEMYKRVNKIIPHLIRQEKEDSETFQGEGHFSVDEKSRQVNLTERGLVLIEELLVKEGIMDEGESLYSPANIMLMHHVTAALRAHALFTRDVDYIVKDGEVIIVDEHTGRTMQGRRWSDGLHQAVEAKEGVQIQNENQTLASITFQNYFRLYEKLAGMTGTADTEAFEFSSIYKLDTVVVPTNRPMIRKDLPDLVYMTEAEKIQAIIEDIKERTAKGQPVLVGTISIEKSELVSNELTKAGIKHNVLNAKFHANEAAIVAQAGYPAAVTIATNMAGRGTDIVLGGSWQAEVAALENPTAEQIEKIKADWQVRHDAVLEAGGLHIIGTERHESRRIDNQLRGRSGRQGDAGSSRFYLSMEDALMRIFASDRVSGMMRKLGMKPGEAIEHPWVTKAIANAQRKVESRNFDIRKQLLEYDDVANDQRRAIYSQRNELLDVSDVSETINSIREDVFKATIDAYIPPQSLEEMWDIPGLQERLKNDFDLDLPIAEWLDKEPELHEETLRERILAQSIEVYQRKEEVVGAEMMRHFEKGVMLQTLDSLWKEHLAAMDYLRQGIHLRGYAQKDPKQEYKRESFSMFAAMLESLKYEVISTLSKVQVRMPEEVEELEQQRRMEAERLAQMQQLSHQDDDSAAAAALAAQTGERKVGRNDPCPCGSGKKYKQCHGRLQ
Sequence of Sialic acid-binding Ig-like lectin 9 (Homo sapiens) (Q9Y336 whole entry): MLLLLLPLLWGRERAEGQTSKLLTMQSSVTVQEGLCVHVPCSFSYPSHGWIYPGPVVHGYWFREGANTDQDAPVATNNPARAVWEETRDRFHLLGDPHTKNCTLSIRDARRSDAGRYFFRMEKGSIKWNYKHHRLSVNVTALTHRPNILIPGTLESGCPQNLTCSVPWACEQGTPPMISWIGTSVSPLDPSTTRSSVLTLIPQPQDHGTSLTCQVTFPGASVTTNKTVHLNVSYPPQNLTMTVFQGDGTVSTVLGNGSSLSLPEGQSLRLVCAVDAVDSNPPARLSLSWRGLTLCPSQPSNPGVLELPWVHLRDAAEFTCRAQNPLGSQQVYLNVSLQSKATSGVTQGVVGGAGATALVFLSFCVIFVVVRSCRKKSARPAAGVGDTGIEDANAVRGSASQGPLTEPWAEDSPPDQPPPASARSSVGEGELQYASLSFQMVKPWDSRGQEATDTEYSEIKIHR

Regarding `CC(C#N)CSc1ccccc1NCC(=O)NCc1ccccc1` (stereo not drawn), the Percent Effect was -3.57% in assay [1]; -8.22% in assay [2]; 11.4% in [3]; 8.76% in assay [4]; 5.49% in assay [5]; 14.1% in assay [6]. The Percent Effect in assay [7] was 11.7%; in assay [8], 19.4%; in assay [9], -2.15%; in [10], -5%; in assay [11], -1.42%.
As for `CCN1CCN(S(=O)(=O)c2cc(C)c(Cl)cc2Cl)CC1`, the Percent Effect in assay [1] is -6.87%; in [2], -2.6%; in assay [3] it was 4.8%; in assay [4], 4.35%; in assay [5] it was -2.85%; in [6] it was 1.38%. Besides, the Percent Effect in assay [7] is -0.166%; in [8], 13.9%; in [9], -3.23%; in assay [10], -6.17%; in assay [11] it was 4.8%.
In the case of `Cc1csc(N2CCN(Cc3ccccn3)CC2C)n1` (stereo not drawn), the Percent Effect in assay [1] was -3.15%; in assay [2], 5.48%; in assay [3] it was -20.3%; in assay [4], -2.48%; in assay [5], -2.74%; in [6], 0.909%. The Percent Effect in assay [7] was 13.3%; in assay [8], 19.9%; in [9], 9.68%; in assay [10], 12.5%; in assay [11] it was -2.29%.
As to `CC(C)=CCN1CCOC(Cn2nc(C)cc2C)C1` (stereo not drawn), the Percent Effect in assay [1] is 2.83%; in assay [2], 18.4%; in [3], 3.22%; in assay [4], -4.58%; in assay [5], -8.27%; in assay [6] it was -1.92%. Besides, the Percent Effect is 16.7% in [7]; 8.7% in assay [8]; 3.43% in [9]; 17.1% in [10]; -11.3% in [11].
With `CN(CCc1ccccc1)C1CCCN(Cc2nccn2C)C1` (stereo not drawn), the Percent Effect was -4.99% in assay [1]; -39% in [2]; -1.69% in assay [3]; 5.27% in assay [4]; 8.36% in assay [5]; 0% in [6]. For the same compound, the Percent Effect in assay [7] was 9.48%; in [8] it was -25.8%; in assay [9] it was 6.45%; in assay [10], 6.17%; in assay [11] it was -8.68%.
For the compound `Cc1noc([C@H]2COC[C@H]3CN(C(=O)Cc4ccc(F)cc4)C[C@H]32)n1`, the Percent Effect in assay [1] was -6.71%; in [2], 10.8%; in assay [3], -2.57%; in assay [4], 13.3%; in assay [5] it was 3.91%; in assay [6] it was 3.75%. Moreover, the Percent Effect in assay [7] is 7.18%; in assay [8], -8.46%; in assay [9], 5.94%; in [10], 11%; in assay [11], -1.22%.
As to `CCOc1ncccc1C(=O)N(C)Cc1ncc(C)c(OC)c1C`, the Percent Effect in [1] is -0.0989%; in assay [2] it was 13%; in [3], 5.97%; in assay [4], -3.9%; in [5], -3.23%; in assay [6], 6.95%. For the same compound, the Percent Effect in assay [7] was 12.5%; in [8] it was 27.5%; in assay [9], 5.71%; in [10], 18.8%; in assay [11], -14.4%.
With `O=C(c1ccno1)N1CC[C@@H]2O[C@@H](COCCN3CCCC3)CC[C@@H]21`, the Percent Effect in assay [1] is -3.63%; in assay [2], 10.8%; in assay [3], 1.12%; in [4], -3.29%; in assay [5], 1.66%; in [6] it was -1.59%. Moreover, the Percent Effect in assay [7] was 21.2%; in [8], -0.519%; in assay [9], 5.41%; in assay [10], 15.4%; in assay [11], -2.39%.
